The source of these data is PubChem BioAssay AID1942 (Johns Hopkins Ion Channel Center, 2009).

Hit rate of the full screen: of about 2,400 compounds, about 580 (24%) were called active. Not all results are given here. A number with no mark means an inactive call.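 Rule for the calls: active = activity change at or above the mean plus 3 SD of buffer wells without dofetilide, per plate; inactive = the rest.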

The target of this test is Potassium voltage-gated channel subfamily KQT member 2 (Rattus norvegicus) (UniProt O88943). The test is described as follows: KCNQ2 potentiation in CHO cells – cell-based, FluxOR thallium flux, counter-screen for hERG block protector project, confirmation (AID 1942).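 Note: normalized value minus buffer-control mean plus three SD of buffer wells.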 The following applies: FluxOR thallium flux fluorescence, at 10 µM, hits give high values.
Sequence of Potassium voltage-gated channel subfamily KQT member 2 (Rattus norvegicus) (O88943 whole entry, looked up): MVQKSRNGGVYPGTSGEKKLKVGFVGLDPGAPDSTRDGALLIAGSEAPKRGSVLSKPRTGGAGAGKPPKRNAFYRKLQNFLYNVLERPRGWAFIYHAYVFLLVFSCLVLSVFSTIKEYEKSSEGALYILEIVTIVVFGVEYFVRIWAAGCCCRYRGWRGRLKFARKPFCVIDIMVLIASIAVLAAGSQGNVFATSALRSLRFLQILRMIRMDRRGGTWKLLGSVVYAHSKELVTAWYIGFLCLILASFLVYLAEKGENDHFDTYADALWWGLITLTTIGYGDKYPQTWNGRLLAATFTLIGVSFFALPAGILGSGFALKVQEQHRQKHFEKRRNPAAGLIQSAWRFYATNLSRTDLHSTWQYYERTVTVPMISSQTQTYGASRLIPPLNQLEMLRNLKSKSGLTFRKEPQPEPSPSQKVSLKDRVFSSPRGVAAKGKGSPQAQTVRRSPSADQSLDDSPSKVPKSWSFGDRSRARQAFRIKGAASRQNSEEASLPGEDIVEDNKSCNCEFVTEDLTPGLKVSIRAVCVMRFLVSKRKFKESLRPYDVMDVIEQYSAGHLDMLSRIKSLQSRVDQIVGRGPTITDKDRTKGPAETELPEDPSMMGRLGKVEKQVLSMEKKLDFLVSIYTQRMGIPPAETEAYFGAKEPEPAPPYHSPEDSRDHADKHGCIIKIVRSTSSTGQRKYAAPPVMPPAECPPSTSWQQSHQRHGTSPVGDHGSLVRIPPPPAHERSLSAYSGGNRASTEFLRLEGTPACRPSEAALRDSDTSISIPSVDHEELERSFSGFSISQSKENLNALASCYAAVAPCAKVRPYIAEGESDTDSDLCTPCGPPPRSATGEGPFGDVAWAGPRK
Take `Cc1cc(C(=O)NP(=O)(N2CCOCC2)N2CCOCC2)c(C)n1-c1ccc(Br)cc1`: the activity change, less the hit threshold is -22%.
Take `CCOC(=O)C1=C(Cn2cnc3ccccc32)NC(=O)NC1c1cc(C)ccc1C` (stereo not given): the activity change, less the hit threshold was -19.4%.
Take `O=C(O)c1ccccc1P(=O)(c1ccccc1)c1ccccc1`: the activity change, less the hit threshold was -16.8%.
On to `N#Cc1c(N)c(C(=O)c2ccccc2)n2ccccc12`, for which the activity change, less the hit threshold is -16.1%.
Then `CC(=O)Oc1c(-c2ccco2)oc2ccccc2c1=O`, with 6.8% (active).
As to `CCCCC1(O)CC(C(F)(F)F)=NN1C(=O)COc1ccccc1` (stereo not given), the activity change, less the hit threshold was -22.2%.
Then `CCCCNC(=S)NC(=O)c1ccc([N+](=O)[O-])cc1`, with 22.9% (active); and `C=CCc1cc(Cl)ccc1OCCOCCN(C)C`, with -18.7%.
In the case of `COc1ccc(C(=O)NC2CC3CCCC(C2)N3Cc2ccccc2)cc1` (stereo not given), the activity change, less the hit threshold is -27.5%.
On to `Cc1nc(-c2ccccc2)cn(O)c1=O`, for which the activity change, less the hit threshold was -1%.
As to `Clc1cccc(-c2ccc(C=Nc3ccc(N4CCOCC4)cc3)o2)c1Cl`, the activity change, less the hit threshold was -8.8%.
`CCOc1ccc(NC(=O)CSc2nc3nc(C)cc(C)n3n2)cc1`: the activity change, less the hit threshold is -14.8%.
Then `Cc1ccc(S(=O)(=O)Nc2c(C)[nH]c(=O)[nH]c2=O)cc1C`, with -17.9%; and `COc1ccccc1C(=O)NNC(=O)C(=O)Nc1cccc(Cl)c1C`, with 131% (active).
As to `O=C(CN1CCN(c2ccc(Cl)cc2)CC1)Nc1ccc(F)cc1`, the activity change, less the hit threshold is -21.6%.
Consider `Fc1ccccc1N1CCN(c2cnc3ccccc3n2)CC1`, for which the activity change, less the hit threshold was -14.5%.
Regarding `CN(C)/C=C/C(=O)c1ccc(Cl)cc1Cl`, the activity change, less the hit threshold was -15.1%.
As to `CCC(C)NC(=O)CSc1ncnc2sccc12` (stereo not given), the activity change, less the hit threshold was -14.8%.
For `Cc1ccccc1NC(=S)NC(=O)c1cc(-c2ccccc2)nc2ccccc12`, the activity change, less the hit threshold was 2% (active).
As for `CCn1cc(C(=O)NCCN(C)C)c(=O)c2cc(F)c(N3CCN(C)CC3)cc21`, the activity change, less the hit threshold is -23.9%.
Regarding `Cc1cc(C(=O)Nc2cccc3ccccc23)c(C)o1`, the activity change, less the hit threshold was -28.1%.
With `COCCN1C(=O)C(=O)/C(=C(/O)c2ccc(S(=O)(=O)N3CCOCC3)cc2)C1c1ccc(OC)c(OC)c1` (stereo not given), the activity change, less the hit threshold is -17.7%.
The value for `COc1ccc(N2CCN(C(=O)c3ccc(-c4ccccc4)cc3)CC2)cc1` was -20%; that for `O=C(CN1C(=O)CSCC1=O)Nc1ccc2c(c1)OCO2` was -7.1%.
On to `Cc1ccc(C)c(NC(=S)NNC(=O)c2csc3c2CCC(C)C3)c1` (stereo not given), for which the activity change, less the hit threshold is 14.5% (active).
As for `Cc1nc(Oc2ccc(Cl)cc2)c2oc3ccccc3c2n1`, the activity change, less the hit threshold is -15.6%.
On to `CC(C)N1CC(C(=O)Nc2ccc(Cl)c(Cl)c2)CC1=O` (stereo not given), for which the activity change, less the hit threshold was -15.3%.
As for `Clc1ccc(N=NN2CCOCC2)cc1`, the activity change, less the hit threshold is -5.2%.
With `CCOC(=O)N1CCN(C(=O)CCn2c(=S)[nH]c3ccsc3c2=O)CC1`, the activity change, less the hit threshold is -2.5%.
Regarding `CCCSC(=S)c1c(C)[nH]n(-c2ccccc2)c1=O`, the activity change, less the hit threshold was 49.7% (active).
As for `S=c1[nH]cnc2scc(-c3ccc(Cl)cc3)c12`, the activity change, less the hit threshold is 18.2% (active).
For the molecule `COc1ccc(CCN2C(=O)CSC2=S)cc1OC`, the activity change, less the hit threshold is -24%.
Turning to `CCCCN(C(=O)CC1CCCC1)c1c(N)n(CC(C)C)c(=O)[nH]c1=O`, the activity change, less the hit threshold was -9.9%.
Regarding `O=C(COc1ccccc1)Nc1ccc(F)cc1`, the activity change, less the hit threshold was -28.9%.
In the case of `COc1ccc(NC(=O)c2onc(C)c2Cl)cc1`, the activity change, less the hit threshold was -22.4%.
Consider `Cc1cc(NC(=O)Cn2c(=O)n(Cc3ccccc3)c(=O)c3ccccc32)no1`, for which the activity change, less the hit threshold is -19.9%.
Turning to `CC(C)(C)C(=O)NC(=S)N1CCOCC1`, the activity change, less the hit threshold was -8%.
The value for `COC(=O)c1c(NC(=O)C(C)(C)C)csc1C` was -9.2%; that for `Cc1cc(C)c(-c2c(O)c3c(n(C)c2=O)CC(C)(C)CC3=O)c(C)c1` was -18.3%.
For the molecule `CCC(=O)N1CCN(c2nc(CC)nc3sc4c(c23)CCCC4)CC1`, the activity change, less the hit threshold is -43.7%.
Then `O=C(NC(=S)N1CCN(C/C=C/c2ccccc2)CC1)c1ccc(Cl)nc1`, with 7.4% (active); and `Cc1cc(=O)oc2cc(OCC(=O)OCC(=O)NC(C)C)ccc12`, with -16.8%.
`O=C(CC(=O)c1ccccc1O)c1cccc(F)c1`: the activity change, less the hit threshold is -11.1%.
The value for `COC(=O)CSc1nc(N2CCCCC2)c2c(c1C#N)CCCC2` was -6.4%; that for `Cc1cc(=O)[nH]c(=S)n1-c1ccccc1` was -31%.
For `CCn1c(O)c(N=NC(=O)CNC(=O)c2ccccc2F)c2ccccc21`, the activity change, less the hit threshold is -8.6%.
In the case of `Cc1ccccc1NC(=O)CSc1ccsc1[N+](=O)[O-]`, the activity change, less the hit threshold was -24.3%.
For `Cc1ccccc1NC(=O)CN1C(=O)S/C(=C\c2ccc(-c3cc(C(=O)O)ccc3C)o2)C1=O`, the activity change, less the hit threshold is -10.8%.
With `CCN(CC)c1ccc(/C=c2\sc3nnc(-c4ccccc4Cl)n3c2=O)cc1`, the activity change, less the hit threshold is -31.7%.
The value for `O=C(NC(=S)Nc1ccccc1Br)c1ccco1` was 18.2% (active); that for `CC1(C)CC2CC(C)(CN2C(=S)NC(=O)c2ccccc2Cl)C1` (stereo not given) was 23.3% (active).
The value for `CN(CCc1ccccn1)C(=O)CCC1CCCN(C(=O)c2ccsc2)C1` (stereo not given) was -13.1%; that for `N=c1c2cn[nH]c2nc(SCC(=O)c2ccc(Br)cc2)n1-c1ccc(Br)cc1` was -23.7%; that for `CCOC(=O)c1sc(NC(=S)NC(=O)c2cccc(OC)c2)nc1C` was 4.7% (active).
In the case of `CCOc1ccccc1Nc1nc(-c2sc(C)nc2C)cs1`, the activity change, less the hit threshold is -22%.
Take `CN(C)/C=C1/C(=O)N(c2ccc([N+](=O)[O-])cc2)N=C1c1ccccc1`: the activity change, less the hit threshold was -5.3%.
Then `Cc1cc(C)n2nc(SCC(=O)NC3CCCCC3C)nc2n1` (stereo not given), with -30.3%.
With `COc1ccc(/C=C/c2cc(=O)c3cc(Cl)ccc3o2)cc1`, the activity change, less the hit threshold was -18.8%.
Consider `O=C(Nc1nnc(C2=COCCO2)o1)c1ccc(Br)cc1`, for which the activity change, less the hit threshold is -2.3%.
With `Cc1ccc2c(c1)c1c(n2CC(O)Cn2nc(C)c(Br)c2C)CCCC1` (stereo not given), the activity change, less the hit threshold is -17.5%.
